GIRK2 act: GIRK2 channel activators by thallium flux. P48051. HEK293 GIRK2/NPY4 cells, thallium flux fluorescence. activation (% efficacy), % for hits at 75 µM. 34,000 tested, under 10 active. AID 1259324;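 active means primary screen hit, no activity in plain HEK293 cells, and in GIRK2-only cells above 5% efficacy rising with concentration; inactive means the rest, including fluorescent compounds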;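 further: efficacy is normalized control-subtracted fluorescence 15 s after thallium addition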
Target sequence (P48051 whole entry, looked up): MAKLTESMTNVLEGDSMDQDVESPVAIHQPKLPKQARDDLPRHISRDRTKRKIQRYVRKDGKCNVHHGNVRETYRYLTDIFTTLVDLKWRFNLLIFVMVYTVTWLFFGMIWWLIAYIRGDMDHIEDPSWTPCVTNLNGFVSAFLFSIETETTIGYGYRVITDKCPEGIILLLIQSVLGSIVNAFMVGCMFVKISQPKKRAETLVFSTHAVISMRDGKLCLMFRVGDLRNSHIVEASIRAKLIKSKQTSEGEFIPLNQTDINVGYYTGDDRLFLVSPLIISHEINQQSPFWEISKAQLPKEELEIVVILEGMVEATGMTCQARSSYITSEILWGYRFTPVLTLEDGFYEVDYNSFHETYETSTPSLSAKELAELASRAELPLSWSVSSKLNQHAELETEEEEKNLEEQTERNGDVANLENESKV
AMPAR-TARP mod: GluA2-stargazin AMPA receptor complex modulation | O88602+P19491 | HEK293 GluA2+stargazin, membrane potential dye (FDSS), glutamate EC50; hits were called plate by plate, in both directions | calls only at 30 µM | 40,000 compounds, 3.5% hits | AID 1259245;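 active means any of four per-well response measures lying three or more SD from its plate-wide compound average, in either direction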
Large screens that a line does not name were inactive. The full list was thinned out, with hits kept by preference.

CN1C=CC=C/C1=C(/C#N)c1nc(-c2ccccc2)cs1	AMPAR-TARP mod active
O=S(=O)(Nc1ccc2c(c1)OCCO2)c1c(Cl)cccc1Cl	none
COc1ccc(C)c2sc(N(CCN3CCOCC3)C(=O)c3ccc(C)cc3)nc12	none (no result: GIRK2 act)
COc1ccc(-c2ccc(SCC(=O)Nc3ccccc3Cl)nn2)cc1OC	AMPAR-TARP mod active (no result: GIRK2 act)
CCOc1ccc2ccccc2c1C(=O)NCC(c1ccc(F)cc1)N1CCOCC1 (stereo not drawn)	AMPAR-TARP mod active (no result: GIRK2 act)
O=C(Cn1nc(-c2ccc3c(c2)OCO3)ccc1=O)NCCc1ccccc1	none
Cc1cc(=O)n(CC(=O)Nc2nc3ccccc3[nH]2)cn1	none
COc1ccc(S(=O)(=O)Nc2cccc(-c3ccc(=O)n(C)n3)c2)cc1F	none
COc1ccc(-n2nnc(C(=O)NCCO)c2C(C)C)cc1	none
CCOc1cccc2sc(NC(=O)Cc3ccc(S(=O)(=O)CC)cc3)nc12	none (no result: GIRK2 act)
Cc1ccc(S(=O)(=O)Nc2nc(CCC(=O)NCc3ccc(F)cc3)cs2)cc1	none
COCC(C)(O)CNC(=O)c1c(F)cccc1F (stereo not drawn)	AMPAR-TARP mod active
COC(=O)c1ccccc1NC(=O)Cn1cc(-c2ccccc2)c(N2CCOCC2)n1	AMPAR-TARP mod active
COc1ccc(-c2cc(C(F)(F)F)nc(SCCC(=O)Nc3cc(F)ccc3F)n2)cc1	none (no result: GIRK2 act)
Cc1c(Cl)cccc1NC(=O)CCCn1nc(-c2ccc(Cl)cc2)ccc1=O	none (no result: AMPAR-TARP mod)
Cn1c(=O)c(C(=O)NCCc2ccc(S(N)(=O)=O)cc2)cc2cccnc21	none
O=C(CCCn1nc(-c2ccccc2)ccc1=O)Nc1ccc2c(c1)OCCO2	none (no result: AMPAR-TARP mod)
Cn1c(=O)n(CC(N)=O)c(=O)c2c1nc1n2CCCN1c1ccc(Br)cc1	none (no result: GIRK2 act)
CCOCCn1c(-n2nc(C)cc2C)nc2c1c(=O)n(Cc1ccc(F)cc1)c(=O)n2C	none
CCS(=O)(=O)c1cccc(C(=O)N(CCN2CCOCC2)c2nc3c(C)c(C)ccc3s2)c1	AMPAR-TARP mod active (no result: GIRK2 act)
COc1c(C)cc(S(=O)(=O)NCC2CCN(Cc3ccco3)CC2)cc1C	none (no result: AMPAR-TARP mod)
COc1ccc(-n2nc3c(c2NC(=O)C(=O)NCc2ccco2)CS(=O)(=O)C3)cc1	AMPAR-TARP mod active
O=C(Cn1c2c(c3ccccc31)CCC2)NCC1CCS(=O)(=O)C1 (stereo not drawn)	AMPAR-TARP mod active
Cc1ccc(Cl)c2sc(N(CCN3CCOCC3)C(=O)c3cccc(S(C)(=O)=O)c3)nc12	none (no result: GIRK2 act)
COc1ccccc1C(=O)NCC1CCN(c2ccccn2)CC1	none (no result: GIRK2 act)
COc1cn2c(cc1=O)C(=O)N(CCNC(=O)CC(C)(C)C)CC2	none
O=C(NCC#CCN1CCc2ccccc2C1)C(c1ccccc1)c1ccccc1	none
C#CC1(OCC(O)CN2CCN(C(=O)OCC)CC2)CCCCC1 (stereo not drawn)	none
Cc1cc(NC(=O)Cc2ccccc2)n(-c2nc(-c3ccccc3)cs2)n1	none (no result: AMPAR-TARP mod)
CC(C)CCN1C(=O)C(C)(C)COc2ccc(NC(=O)COc3ccc(F)cc3)cc21	AMPAR-TARP mod active (no result: GIRK2 act)
Cn1c(=O)c2c(nc(N3CCCC3)n2CC(O)COc2ccc(Cl)cc2Cl)n(C)c1=O (stereo not drawn)	none (no result: GIRK2 act)
Cc1ccc(NC(=O)C(=O)Nc2ccc(C(N)=O)cc2)cc1N1CCCCC1=O	none
O=C(Nc1ccc(F)c(F)c1)c1sccc1S(=O)(=O)N1CCN(c2ccccc2)CC1	AMPAR-TARP mod active
COc1ccc(S(=O)(=O)NCC(c2cccn2C)N2CCc3ccccc3C2)cc1C (stereo not drawn)	none
COc1nn(C)cc1C(=O)NCC(O)(c1ccccc1)C1CC1 (stereo not drawn)	none (no result: GIRK2 act)
O=C1Cc2cc(NC(=O)NCCCc3ccccc3)ccc2N1	none
CCOc1ccccc1S(=O)(=O)NCC1CCN(c2ccccn2)CC1	none
O=S(=O)(CCc1ccccc1)NCC1CCN(C2CCCC2)CC1	none
CC(=O)CC1(O)C(=O)N(CCCOc2ccccc2C)c2ccccc21 (stereo not drawn)	none
COc1cc(NC(=O)c2n[nH]nc2Nc2cccc(Cl)c2)cc(OC)c1	AMPAR-TARP mod active
Cn1c(O)c(N=Nc2nc3c(c(=O)[nH]c(=O)n3C)n2CCCOc2ccccc2)c(=O)n(C)c1=O	none (no result: GIRK2 act)
COc1cccc(C(=O)Nc2nc3ncccc3cc2-c2ccccc2)c1	AMPAR-TARP mod active
COc1ccc2sc(=NC(=O)c3cc(C)no3)n(CCSC)c2c1	AMPAR-TARP mod active
COCCn1c(-n2nc(C)cc2C)nc2c1c(=O)n(C)c(=O)n2C	none
COc1ccc(NC(=O)CSc2nnc(-c3ccc(OC)c(OC)c3)n2N)cc1	none
CCOC(=O)c1ccc(S(=O)(=O)NCCOc2ccc(-c3ccccc3)nn2)cc1	AMPAR-TARP mod active
Cn1nc(-c2ccc(NC(=O)c3ccco3)cc2)ccc1=O	none
CC(O)(CNC(=O)C(=O)Nc1cccnc1)c1ccccc1 (stereo not drawn)	none (no result: AMPAR-TARP mod)
Cc1c(C)n2c3c(=O)n(CC(N)=O)c(=O)n(C)c3nc2n1C1CCCCC1	AMPAR-TARP mod active (no result: GIRK2 act)
Cc1nc(N2CCN(CCO)CC2)nc(Nc2ccc(F)cc2)c1[N+](=O)[O-]	AMPAR-TARP mod active
COc1ccc(C2(CNC(=O)c3snnc3C)CCCC2)cc1	none
Cc1cccc(NC(=O)Cn2cccc(-c3nc(-c4ccc(Br)cc4)no3)c2=O)c1	none
O=C(CCCn1nc(-c2ccc(Cl)cc2)ccc1=O)Nc1ccc2c(c1)OCCO2	AMPAR-TARP mod active
NC(=O)CSc1nc(-c2ccccc2)c(NC(=O)c2cccc(Cl)c2)s1	AMPAR-TARP mod active
COc1ccc(-c2ccc(=O)n(CC(=O)NCC3CCCO3)n2)cc1 (stereo not drawn)	none
CCOC(=O)N1CCN(C(=O)c2nn(-c3ccc(F)cc3)cc2OCC)CC1	none
CC1=C(C(=O)Nc2cccc(C(F)(F)F)c2)C(c2cccc([N+](=O)[O-])c2)C2=C(CCCC2=O)N1 (stereo not drawn)	none (no result: GIRK2 act)
C=CCn1c(=O)c2c(nc3n2CCCCN3c2ccc(OCC)cc2)n(C)c1=O	none (no result: GIRK2 act)
N#Cc1ccc(C(=O)N(Cc2ccncc2)c2nc3c(F)cccc3s2)cc1	AMPAR-TARP mod active
CCCn1c(-c2ccc(OC)cc2)nc2c(c(=O)c3ccccc3n2C)c1=O	none (no result: GIRK2 act)
O=C(NCCS(=O)(=O)N1CCN(Cc2ccccc2)CC1)c1ccccc1Cl	none
Cc1noc(C)c1S(=O)(=O)NCC1CCN(C(=O)Nc2ccc(F)cc2)CC1	none (no result: AMPAR-TARP mod)
COc1ccc(/C=C2\Oc3c4c(cc(C)c3C2=O)OCN(C2CC2)C4)cc1OC	none
CCOC(=O)c1ccc(NC(=O)COc2cccc3c2CCN(Cc2ccc(Cl)cc2)C3=O)cc1	none (no result: GIRK2 act)
COc1ccc(CCNC(=O)C(=O)Nc2ccc(NC(C)=O)cc2)cc1	AMPAR-TARP mod active
COc1ccc2sc(N(CCCN3CCOCC3)C(=O)c3ccno3)nc2c1	AMPAR-TARP mod active
O=S(=O)(NCCCN1CCOCC1)c1cccc2cnccc12	none
CCCCc1ccc(NC(=O)Cn2cc(OC)c(=O)cc2CSc2nnnn2C)cc1	none
O=C(NCC1CCN(C(=O)/C=C/c2ccco2)CC1)c1ccco1	none
CN(C)C(CNC(=O)c1c(F)cccc1F)c1cccc2ccccc12 (stereo not drawn)	AMPAR-TARP mod active (no result: GIRK2 act)
COc1ccc(CNC(=O)NCc2nn(C)c(=O)c3ccccc23)cc1OC	none
CCOC(=O)CCC(=O)NCCNC(=O)c1ccc(NC(C)=O)cc1	none
CCOc1cn(-c2ccc(F)cc2)nc1C(=O)N1c2ccccc2CC1C (stereo not drawn)	AMPAR-TARP mod active
